One assay has as its system DAPK1. The note with it: concentration: 1 μM, replicates: in singlicate, n = 1.
A further assay relates to DAPK2. The note with it: concentration: 1 μM, replicates: in singlicate, n = 1.
The next assay relates to DAPK3. Particulars: concentration: 1 μM, replicates: in singlicate, n = 1.
A further assay has as its system T1, DCAMKL1.
T1 construct: gene DCLK1
Particulars: concentration: 1 μM, replicates: in singlicate, n = 1.

Another assay concerns T2, DCAMKL2.
T2 construct: gene DCLK2
Particulars: concentration: 1 μM, replicates: in singlicate, n = 1.

The next assay deals with T3, DCAMKL3.
T3 construct: gene DCLK3
Particulars: concentration: 1 μM, replicates: in singlicate, n = 1.

For a further assay, the system named is DDR1. The note with it: concentration: 1 μM, replicates: in singlicate, n = 1.
For another assay, the system named is DDR2. Particulars: concentration: 1 μM, replicates: in singlicate, n = 1.
Another assay has as its system T4, DLK.
T4 construct: gene MAP3K12
The note with it: concentration: 1 μM, replicates: in singlicate, n = 1.

For a further assay, the system named is T5, DMPK2.
T5 construct: gene CDC42BPG
Particulars: concentration: 1 μM, replicates: in singlicate, n = 1.

The subject of the next assay is DMPK. The note with it: concentration: 1 μM, replicates: in singlicate, n = 1.
The subject of another assay is T6, DRAK1.
T6 construct: gene STK17A
The note with it: concentration: 1 μM, replicates: in singlicate, n = 1.

In the next assay the test system is T7, DRAK2.
T7 construct: gene STK17B
The note with it: concentration: 1 μM, replicates: in singlicate, n = 1.

The next assay has as its system DYRK1A. Particulars: concentration: 1 μM, replicates: in singlicate, n = 1.
In the next assay the test system is DYRK1B. Particulars: concentration: 1 μM, replicates: in singlicate, n = 1.
The test system of the next assay is DYRK2. The note with it: concentration: 1 μM, replicates: in singlicate, n = 1.
A further assay relates to EGFR. Particulars: concentration: 1 μM, replicates: in singlicate, n = 1.
The test system of a further assay is EIF2AK1. Particulars: concentration: 1 μM, replicates: in singlicate, n = 1.
The subject of another assay is EPHA1. Particulars: concentration: 1 μM, replicates: in singlicate, n = 1.
Another assay has as its system EPHA2. Particulars: concentration: 1 μM, replicates: in singlicate; n = 1.

Molecules are shown by their SMILES. “And” between values parts separate entries of the source, which are not always exact repeats. Equal entries are not always repeated. Where two headings read alike, the source gives them in different places.
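Note: KINOMEscan kinase panel screen.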

As for `NCCNS(=O)(=O)c1ccc(-c2ccnc3[nH]ccc23)cc1` [GSK977617], the “%Inh” value in the assay on DAPK1 (1 µM) was 94% and 90.7%; with DAPK2 (1 µM) it was 91.4% and 86%; in the assay on DAPK3 (1 µM), 98.5% and 97.6%; in the assay on DCAMKL1 (1 µM) it was 50% and 52%; in the assay with DCAMKL2 (1 µM), 34% and 28%; with DCAMKL3 (1 µM) it was 58% and 39%. The “%Inh” value with DDR1 is 0%; in the assay with DDR2 (1 µM), 12% and 8%; in the assay on DLK (1 µM) it was 48% and 40%; in the assay on DMPK2 (1 µM), 78% and 71%; in the assay with DMPK (1 µM), 98.6% and 96.7%; with DRAK1 (1 µM) it was 98.5% and 96.6%. In addition, the “%Inh” value in the assay on DRAK2 (1 µM) was 77% and 60%; in the assay with DYRK1A (1 µM), 89% and 84%; in the assay on DYRK1B (1 µM) it was 85% and 61%; in the assay on DYRK2 (1 µM), 86% and 72%; in the assay with EGFR (1 µM) it was 22% and 15%; in the assay on EIF2AK1 (1 µM), 11% and 0%. Also, the “%Inh” value is 54% and 38% in the assay with EPHA1 (1 µM); 0% in the assay on EPHA2.

With `c1ccc(-c2cc(-c3c[nH]nc3-c3ccccn3)ccn2)cc1` [GW576604], the “%Inh” value is on record as 8% in the assay with DAPK1; 0% in the assay on DAPK2; 22% with DAPK3; 0% in the assay on DCAMKL1; 23% in the assay with DCAMKL2; 12% in the assay on DCAMKL3. Besides, the “%Inh” value is on record as 0% with DDR1; 24% with DDR2; 26% with DLK; 0% in the assay on DMPK2; 0% in the assay on DMPK; 11% in the assay on DRAK1. The “%Inh” value in the assay on DRAK2 was 0%; in the assay with DYRK1A, 4%; in the assay on DYRK1B it was 0%; in the assay on DYRK2, 0%; in the assay with EGFR it was 17%; in the assay with EIF2AK1, 0%. For the same molecule, the “%Inh” value in the assay with EPHA1 and in the assay with EPHA2 was 0% each time.

In the case of `NCC(NC(=O)c1cc(-c2cn[nH]c2)c(-c2ccnc3[nH]ccc23)s1)c1ccccc1.O=C(O)C(F)(F)F.O=C(O)C(F)(F)F` (centres unmarked) [GSK1325775], the “%Inh” value is listed as 71% with DAPK1; 37% in the assay with DAPK2; 87% in the assay on DAPK3; 6% in the assay on DCAMKL1; 0% in the assay on DCAMKL2; 0% in the assay with DCAMKL3. The “%Inh” value with DDR1 was determined as 0%; with DDR2, 43%; with DLK, 37%; in the assay with DMPK2, 89%; with DMPK it was 95.8%; with DRAK1, 90.6%. Further, the “%Inh” value in the assay with DRAK2 turned out to be 0%; in the assay with DYRK1A, 44%; in the assay on DYRK1B it was 35%; in the assay on DYRK2, 79%; in the assay with EGFR, 4%; with EIF2AK1, 0%. Besides, the “%Inh” value with EPHA1 was determined as 13%; with EPHA2 it was 0%.

As to `Cl.Cl.Cl.Fc1ccc(-c2ncn(C3CCNCC3)c2-c2ccnc(Nc3ccccc3)n2)cc1` [SB-238039], the “%Inh” value is 0% and 24% with DAPK1 (1 µM); 0% with DAPK2; 18% and 0% in the assay on DAPK3 (1 µM); 18% and 12% in the assay with DCAMKL1 (1 µM); 22% and 33% in the assay on DCAMKL2 (1 µM); 8% and 75% in the assay with DCAMKL3 (1 µM). Moreover, the “%Inh” value is 87% and 84% with DDR1 (1 µM); 87% and 63% in the assay on DDR2 (1 µM); 29% and 7% in the assay with DLK (1 µM); 99.9% and 99.8% with DMPK2 (1 µM); 28% with DMPK; 9% and 3% in the assay on DRAK1 (1 µM). For the same molecule, the “%Inh” value with DRAK2 (1 µM) was 18% and 6%; in the assay on DYRK1A, 0%; with DYRK1B (1 µM), 6% and 7%; in the assay with DYRK2 (1 µM), 11% and 0%; in the assay on EGFR (1 µM), 90.1% and 72%; in the assay on EIF2AK1 (1 µM), 0% and 1%. For the same molecule, the “%Inh” value with EPHA1 and in the assay with EPHA2 was 0% each time.

As to `Cc1c2ccc(N(C)c3ccnc(Nc4cccc(S(N)(=O)=O)c4)n3)cc2nn1Cc1ccccc1.Cl.Cl` [GW787226], the “%Inh” value with DAPK1 amounted to 0%; in the assay on DAPK2, 1%; in the assay on DAPK3, 0%; in the assay on DCAMKL1, 24%; with DCAMKL2 it was 0%; in the assay with DCAMKL3, 0%. Moreover, the “%Inh” value with DDR1 is listed as 97.7%; in the assay on DDR2 it was 96.8%; in the assay with DLK, 0%; in the assay with DMPK2 it was 0%; in the assay on DMPK, 8%; with DRAK1 it was 3%. Besides, the “%Inh” value in the assay on DRAK2 turned out to be 16%; with DYRK1A, 0%; in the assay with DYRK1B, 0%; with DYRK2 it was 0%; in the assay on EGFR, 5%; in the assay with EIF2AK1, 0%. Besides, the “%Inh” value came to 21% in the assay on EPHA1 and 4% in the assay on EPHA2.

For `Cc1nnc(-c2ccc(C)c(-c3ccc(C(=O)Nc4ccc(NS(C)(=O)=O)cc4)cc3)c2)o1` [GW702865], the “%Inh” value in the assay with DAPK1 was found to be 8%; with DAPK2, 3%; with DAPK3, 18%; in the assay with DCAMKL1, 8%; with DCAMKL2, 0%; in the assay on DCAMKL3, 0%. In addition, the “%Inh” value in the assay on DDR1 worked out at 0%; in the assay with DDR2 it was 46%; in the assay on DLK, 0%; with DMPK2, 0%; in the assay on DMPK, 0%; in the assay with DRAK1, 0%. The “%Inh” value worked out at 0% in the assay with DRAK2; 0% in the assay on DYRK1A; 1% with DYRK1B; 0% in the assay with DYRK2; 13% in the assay with EGFR; 0% in the assay with EIF2AK1. Also, the entries for the “%Inh” value with EPHA1 and in the assay with EPHA2 were 0% and 16%, respectively.

For the molecule `Nc1nc(-c2ccc3c(N)n[nH]c3c2)cc(N2CCCC2)n1` [GSK2227430], the “%Inh” value is reported as 0% with DAPK1; 0% with DAPK2; 1% with DAPK3; 13% in the assay with DCAMKL1; 0% in the assay on DCAMKL2; 0% with DCAMKL3. Moreover, the “%Inh” value in the assay on DDR1 came to 7%; in the assay with DDR2, 3%; in the assay on DLK it was 0%; in the assay with DMPK2 it was 0%; with DMPK, 0%; with DRAK1, 73%. Moreover, the “%Inh” value in the assay with DRAK2 was found to be 0%; in the assay on DYRK1A, 9%; with DYRK1B it was 4%; with DYRK2 it was 37%; in the assay with EGFR, 2%; with EIF2AK1, 0%. Also, the “%Inh” value in the assay on EPHA1 is reported as 0%; in the assay with EPHA2, 12%.

Turning to `COc1cc2ncn(-c3cc(OCc4sccc4Cl)c(C(N)=O)s3)c2cc1OC` [GSK448459], the “%Inh” value was 12% with DAPK1; 2% with DAPK2; 36% with DAPK3; 5% with DCAMKL1; 4% with DCAMKL2; 0% in the assay with DCAMKL3. The “%Inh” value in the assay on DDR1 turned out to be 0%; in the assay on DDR2 it was 12%; with DLK it was 32%; with DMPK2 it was 0%; in the assay with DMPK, 0%; in the assay with DRAK1, 0%. Further, the “%Inh” value is on record as 0% in the assay with DRAK2; 13% in the assay on DYRK1A; 0% with DYRK1B; 26% with DYRK2; 32% with EGFR; 0% in the assay with EIF2AK1. The “%Inh” value with EPHA1 and in the assay with EPHA2 was 0% each time.

For the molecule `O=c1cc(N2CCOCC2)nc2n(Cc3cccc(C(F)(F)F)c3)ccn12` [GSK2297543], the “%Inh” value came to 0% in the assay on DAPK1; 9% in the assay with DAPK2; 10% with DAPK3; 21% in the assay on DCAMKL1; 10% with DCAMKL2; 0% in the assay with DCAMKL3. In addition, the “%Inh” value in the assay with DDR1 stood at 0%; in the assay with DDR2, 2%; in the assay with DLK it was 0%; in the assay with DMPK2, 0%; in the assay on DMPK, 9%; with DRAK1, 0%. The “%Inh” value was found to be 0% in the assay with DRAK2; 6% in the assay with DYRK1A; 0% in the assay with DYRK1B; 5% in the assay on DYRK2; 25% in the assay with EGFR; 0% in the assay with EIF2AK1. Besides, the “%Inh” value in the assay with EPHA1 is recorded as 0%; in the assay on EPHA2, 13%.

For the molecule `COc1ccc(S(=O)(=O)NC2CCN(c3cc(C)nc(Nc4cccc(C#N)c4)n3)CC2)cc1.O=C(O)C(F)(F)F` [GSK1653539], the “%Inh” value in the assay with DAPK1 was found to be 0%; in the assay with DAPK2 it was 0%; with DAPK3 it was 23%; in the assay on DCAMKL1 it was 0%; with DCAMKL2, 0%; with DCAMKL3 it was 34%. Also, the “%Inh” value in the assay with DDR1 came to 0%; in the assay with DDR2 it was 9%; in the assay on DLK, 0%; in the assay with DMPK2, 0%; in the assay on DMPK it was 0%; in the assay on DRAK1 it was 0%. Further, the “%Inh” value in the assay on DRAK2 was found to be 0%; with DYRK1A, 6%; in the assay with DYRK1B it was 39%; in the assay with DYRK2, 12%; in the assay on EGFR it was 18%; in the assay with EIF2AK1 it was 0%. Besides, the “%Inh” value in the assay on EPHA1 and in the assay on EPHA2 was 0% throughout.

The values are drawn from article PMC5540273 (PLoS ONE, 2017).
